Screens (PubChem BioAssay)
Only some compounds are listed: those with a hit (about 7.8% of all), similar ones and a draw of the others.
FLuc inh = qHTS Assay for Inhibitors of Firefly Luciferase; purified firefly luciferase, luminescence, 8 min; Potency, µM (top dose mostly 57.1 µM), without a hit: top-dose activity change, negative = inhibition, hits mostly inhibitors; 72,000 tested, 2.2% active; Luciferin 4-monooxygenase (Photinus pyralis), P08659; note: % is set by controls: 0 for no effect and ±100 for the full control effect; nearly all actives have a fitted effect of over 40% in size
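Here, luciferase activity is measured as luminescence following an 8 min room-temperature reaction at 10 uM ATP, pH 7.2. Every library sample is titrated.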
TSHR agonist = qHTS Assay for Agonists of the Thyroid Stimulating Hormone Receptor | Potency, µM (titrated, usually from 57.1 µM), inactives show at the highest dose activation, actives largely listed as activators | HEK293-CNG-TSHR cells (CNG channel as cAMP sensor), membrane potential dye, cAMP | 73,000 tested, 0.48% active | AID 926, 2007; active = well fitted activation curve with a large enough effect in the main read-out, with a control signal flat, not every such curve was filed as active; inconclusive = small, poorly fitted or top-dose-only effect, or a change in a side signal; inactive = no such curve, though single readings can be large or run the other way; % of control where 0% means no effect;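 note: the control signal comes from parental cells without the receptor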
Target sequence (P16473 whole entry, looked up): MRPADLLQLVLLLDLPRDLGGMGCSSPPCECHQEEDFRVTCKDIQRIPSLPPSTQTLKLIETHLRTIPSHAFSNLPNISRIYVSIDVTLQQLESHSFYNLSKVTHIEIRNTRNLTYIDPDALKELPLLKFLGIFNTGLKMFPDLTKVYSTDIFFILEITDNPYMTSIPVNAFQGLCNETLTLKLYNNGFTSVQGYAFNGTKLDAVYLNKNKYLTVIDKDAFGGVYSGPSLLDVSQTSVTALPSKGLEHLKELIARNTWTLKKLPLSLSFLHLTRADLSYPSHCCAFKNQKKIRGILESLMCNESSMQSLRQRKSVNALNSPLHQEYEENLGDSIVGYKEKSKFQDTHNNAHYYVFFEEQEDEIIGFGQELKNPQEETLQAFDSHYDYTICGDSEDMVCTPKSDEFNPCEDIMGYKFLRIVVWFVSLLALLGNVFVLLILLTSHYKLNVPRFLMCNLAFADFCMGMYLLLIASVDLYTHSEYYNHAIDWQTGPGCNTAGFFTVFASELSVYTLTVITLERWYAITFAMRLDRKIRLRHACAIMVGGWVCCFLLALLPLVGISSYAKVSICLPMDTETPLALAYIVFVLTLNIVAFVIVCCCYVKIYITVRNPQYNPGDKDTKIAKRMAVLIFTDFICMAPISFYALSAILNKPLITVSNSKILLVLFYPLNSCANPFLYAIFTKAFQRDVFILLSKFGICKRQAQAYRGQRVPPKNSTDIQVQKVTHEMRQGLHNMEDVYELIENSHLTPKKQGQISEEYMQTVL
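cAMP rise detected as CNG-channel membrane depolarization by fluorescent dye (emission 590 nm), 30 min after compound, following 60 min dye loading containing 100 uM RO 20-1724 at room temperature. Cells: TSHR/CNG HEK 293, with parental CNG HEK 293 as control.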
Tau filament bind = qHTS Assay for Tau Filament Binding. Microtubule-associated protein tau (Homo sapiens), P10636. recombinant tau filaments, thioflavin S fluorescence, 15 h; filaments grown with octadecylsulfate alongside compound. Potency, µM (highest dose often 57.1 µM), without a hit: top-dose activity change, negative = inhibition. 71,000 tested, 2% active. AID 596, 2007;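 note: % is set by controls: 0 for no effect and ±100 for the full control effect; actives lower thioflavin S fluorescence by blocking filaments or displacing dye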
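His-tagged recombinant human tau (exons 2, 3 and 10 included), 1 uM, was induced to fibrillize by 30 uM sodium octadecylsulfate with compound present. After 15 h at 37 C, thioflavine S fluorescence (ex 450, em 510 nm) was read.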
HEK293 cAMP ctrl = qHTS Assay for Agonists of the Thyroid Stimulating Hormone Receptor: Activators of Intracellular cAMP Concentrations in Parental HEK 293; parental HEK293 CNG cAMP sensor, membrane potential fluorescence; Potency, µM (top dose mostly 57.1 µM), for the others: at the top dose activation, hits mostly activators; 73,000 tested, 2.5% active; AID 938, 2007; note: % of control where 0% means no effect; nearly all actives have a fitted effect of over 55% in size
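Parental HEK 293 cells stably expressing a modified CNG channel (no TSHR) report cAMP rise as membrane depolarization. Membrane potential dye with 100 uM RO 20-1724 was loaded for 60 min at room temperature, then compound added for 30 min; fluorescence read at 590 nm.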
15-hLO inh = qHTS Assay for Inhibitors of 15-hLO (15-human lipoxygenase); Polyunsaturated fatty acid lipoxygenase ALOX15 (Homo sapiens), P16050; purified 15hLO-1, xylenol orange hydroperoxide absorbance; Potency, µM (series often up to 57.1 µM), inactives show at the top dose activity change, negative = inhibition, hits mostly inhibitors; 74,000 tested, 1.4% active; AID 887, 2007; note: % is set by controls: 0 for no effect and ±100 for the full control effect; nearly all actives have a fitted effect of over 55% in size
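Purified human 15hLO-1 (40 nM) in 25 mM Hepes pH 7.5, 0.01% Triton X-100, preincubated 15 min RT with compound, then 50 uM arachidonic acid for 6 min. Hydroperoxide read by ferrous/xylenol orange, 30 min; 573/405 nm absorbance ratio gave progress.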
PK Bst = Pyruvate Kinase. purified pyruvate kinase, luminescence ATP production; ribose 5-phosphate activator present at AC10. 51,000 tested, 1.2% active. Potency, µM. AID 361, 2006; in the data active = potency below about 11 µM; inconclusive = mostly about 12 µM to 25 µM;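 the screen sought inhibitors and activators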;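 note: scaled between full activation by ribose 5 phosphate and full inhibition by luteolin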
Starred values were filed as active, the others as inactive; i = inactive; ? = inconclusive; . = no result given; [ ] = remark or other dose. Unless noted, calls come from the whole dose curve; as a rule, active = well fitted curve in the direction sought with a large enough effect; inconclusive = small, poorly fitted or top-dose-only effect, or another doubt; inactive = no such curve, though single readings can be large; an effect the other way counts as inactive or inconclusive. Potency is the fitted concentration of half-maximal effect.

SMILES	FLuc inh	TSHR agonist	Tau filament bind	HEK293 cAMP ctrl	15-hLO inh	PK Bst
O=C(Nc1ccc2nc(-c3ccco3)c(-c3ccco3)nc2c1)N1CCCCCC1	-14%	-5%	1.3µM*	4%	5µM*	>57
COCCN(CCOC)c1nc(C)nc2c1nc(-c1ccccc1)n2CCCN(C)C	.	?	8%	?	?	.
COc1ccc(C(=O)Cn2nnc(-c3ccccc3NC(=O)c3ccco3)n2)cc1	3%	5%	12%	19%	9%	>57
NCc1nnn(Cc2ccccc2)c1N	2%[11.4 µM]	1%[11.4 µM]	-9%[11.4 µM]	0%[11.4 µM]	3%[11.4 µM]	.
CCOC(=O)c1cccc(NC(=O)c2cc3sccc3n2C)c1	?	?	15%	10µM*	-28%	.
CCCCc1ccc(C2C(C#N)=C(N)SC(N)=C2C#N)s1	1%	?	0.32µM*	?	0.79µM*	.
Cn1c(CSCc2ccc(F)cc2)nnc1SCC(=O)Nc1nccs1	1%	?	9%	?	-3%	>57
COc1ccc(C(c2nnnn2Cc2ccc(F)cc2)N2CCN(c3ccccc3)CC2)cc1 (stereo not drawn)	0%	.	-2%	29%	-5%	>57
c1ccc(CNc2nc(-c3ccoc3)nc3ccccc23)cc1	3%[2.29 µM]	?	16µM*	?	-29%	.
O=C1CC(c2cccs2)Sc2nc3ccccc3n21 (stereo not drawn)	16µM*	8%	3%	25%	-5%	i
O=C1CC(C(=O)N2CCOCC2)C2(CCCC2)O1 (stereo not drawn)	3%	0%	10%	-26%	8%	>57
O=C(Nc1cccc(Cl)c1)N1CCN(Cc2ccccc2)CC1	16µM*	?	4%	?	-1%	.
CC(C)CN1CCC2(CC1)CCN(C(=O)c1cccn1C)CC2	3%[11.4 µM]	7%	1%	11%	-2%	.
Cc1ccc(Cl)cc1N1CCN(C(=O)CN2C(=O)c3cccc4cccc2c34)CC1	2%	27%	61%	25%	-26%	5.3*
C/C(=C\C(=O)c1ccc(C)cc1)Nc1cccc(O)c1	5µM*	4%	40%	6%	-4%	.
CCCS(=O)(=O)NCCc1cc2c(OC)ccc(OC)c2[nH]c1=O	-4%	-3%	0%	17%	7%	6.4*
COC(=O)C1=C(C)NC(C)=C([N+](=O)[O-])[C@H]1c1ccccc1C(F)(F)F	-1%	?	32µM*	-39%	-5%[25.6 µM]	.
CN1CSC2=C(C#N)C(c3cccc(OCc4ccccc4)c3)CC(=O)N2C1 (stereo not drawn)	-9%	8%	-16%	5%	5µM*	.
N#Cc1cc2c(nc1SCc1cccnc1)CCCC2	-1%	?	11%	?	16µM*	>57
CCOc1ccc(C(=O)N2CCCN(C(=O)c3ccc(OCC)cc3)CC2)cc1	.	20%	.	13%	-5%	.
CC(C)NC(=O)N1CC[C@@]2(CCCN(C(=O)Oc3ccccc3)C2)C1	-8%[11.4 µM]	5%	5%	15%	7%	.
O=C1C2C(C(=O)N1Cc1ccco1)C1C=CC2C12CC2 (stereo not drawn)	2%	-2%	-7%	2%	-2%	>57
CO[C@@H]1COC(=O)C/C=C\[C@H](C)COC(=O)[C@H](Cc2ccccc2)NC(=O)C/C=C\[C@H]1C	1%[11.4 µM]	13%[11.4 µM]	.	5%[11.4 µM]	-3%[11.4 µM]	.
O=C(O)c1cc(Cl)cc(Cl)c1	.	13%	18%	13%	-2%	.
COC(=O)C1=C(C)NC(C)=C(C(=O)OC(C)C)[C@H]1c1cccc2nonc12	-1%[25.5 µM]	-13%[25.6 µM]	-19%[25.6 µM]	-3%[25.6 µM]	-2%[25.6 µM]	.
CCCCCCNC(=O)C(C#N)c1nc2ccccc2nc1N1CCCC1 (stereo not drawn)	-35%	6%	-9%	16%	2%	>57
